The values below come from PubChem BioAssay (NCATS).

Unmarked numbers belong to inactive results. Records with an inconclusive call do not appear. Calls of active or inactive are those of the source. Unless noted, calls come from the whole dose curve; as a rule, active = well fitted curve in the direction sought with a large enough effect; inconclusive = small, poorly fitted or top-dose-only effect, or another doubt; inactive = no such curve, though single readings can be large; an effect the other way counts as inactive or inconclusive.

One assay deals with Tov-21-G. Description: Primary qHTS to identify gynecologic anti-cancer compounds using libraries of approved drugs and bioactive compounds (AID 1345084). Note: nearly all actives have a fitted effect of over 55% in size. Note: potency is the fitted concentration of half-maximal effect. The note with it: Gynecologic cancer cell panel viability, ATPlite luminescence, 48 h; series mostly up to 57.5 µM. Put shortly: (§1)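 Cytotoxicity screen measuring ATP content by luciferase luminescence. Each compound is applied at five concentrations for 48 h at 37 C with 5% CO2.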
Background: qHTS replaces the single test concentration by a dilution series.

In another assay the test system is Tov112D. The assay is described as above. The note with it: Gynecologic cancer cell panel viability, ATPlite luminescence, 48 h; series mostly up to 57.5 µM. The gist of the method:
as §1

Assay [1] is described as follows: Drug repurposing screens with cells derived from glioblastoma tumor samples (AID 1345199). For activity, negative = cell killing: % is set by controls: 0 for no effect and ±100 for the full control effect. Note: nearly all actives have a fitted effect of over 40% in size. Note: potency is the fitted concentration of half-maximal effect. The following applies: GBM patient neurospheres viability, ATP luminescence, 48 h. Put shortly:
(§2)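 Primary testing used CD133+ neurospheres from four GBM patients, seven concentrations, 48 h exposure and ATP-based viability; confirmation added three slower-growing patient lines.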

For a further assay, the system named is astro. The description is as above. The note with it: viability, ATP luminescence, 48 h; series mostly up to 45.9 µM. Put shortly:
as §2

The target in assay [2] is Nuclear receptor subfamily 1 group I member 2 (Rattus norvegicus) (UniProt Q9R1A7). Description: qHTS assay for small molecule activators of the rat pregnane X receptor (rPXR) signaling pathway (AID 651751; call rule not given here; note: 0% is about no effect). The note with it: rPXR reporter cells, luciferase (One-Glo), 24 h.
[3] abbreviates: at 45.9 µM (top of the series), tumour line B.
[4] abbreviates: at 45.9 µM (top of the series), tumour line D.
Where [5] appears, read: at 46 µM (top of the series), tumour line A.
Where [6] appears, read: at 46.1 µM (top of the series), tumour line C.
Setting [7] is: at 20 µM (top of the series), tumour line C.
The mark [8] stands for this setting: at 21.2 µM (top of the series), tumour line B.
Where [9] appears, read: at 21.2 µM (top of the series), tumour line D.
[10] abbreviates: at 21.3 µM (top of the series), tumour line A.

Nuclear receptor subfamily 1 group I member 2 (Rattus norvegicus), sequence (Q9R1A7 whole entry, looked up): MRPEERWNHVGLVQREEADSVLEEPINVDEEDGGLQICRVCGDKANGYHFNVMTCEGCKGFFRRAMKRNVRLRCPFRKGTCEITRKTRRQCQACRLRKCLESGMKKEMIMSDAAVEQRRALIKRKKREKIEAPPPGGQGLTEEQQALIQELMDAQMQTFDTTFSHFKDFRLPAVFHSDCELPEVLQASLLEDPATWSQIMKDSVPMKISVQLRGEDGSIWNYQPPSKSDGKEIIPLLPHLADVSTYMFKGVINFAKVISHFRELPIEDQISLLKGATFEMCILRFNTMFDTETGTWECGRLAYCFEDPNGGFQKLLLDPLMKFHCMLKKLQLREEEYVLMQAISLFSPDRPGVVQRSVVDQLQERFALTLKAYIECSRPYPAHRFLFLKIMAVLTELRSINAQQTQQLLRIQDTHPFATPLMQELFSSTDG

Regarding `NCCCC(O)(P(=O)(O)O)P(=O)(O)O`, the Potency result with Tov-21-G and in the assay on Tov112D was “inactive” in each case. Also, the activity, negative = cell killing in assay [1] (setting [3]) was -8.76%; in assay [1] (setting [4]) it was 1.9%; in assay [1] (setting [5]), -6.09%; in assay [1] (setting [6]), -10.2%.
On to `COc1cccc(N(C)C(=S)Oc2ccc3c(c2)CCCC3)n1`, for which the Potency entry in the assay on Tov-21-G and with Tov112D was “inactive” throughout. Besides, the activity, negative = cell killing in assay [1] (setting [6]) is -18.5%. For the same compound, the Potency in assay [1] (tumour line A) is 12.6 µM (active); in assay [1] (tumour line D), 17.8 µM (active).
Regarding `COC(=O)Nc1nc2ccc(S(=O)c3ccccc3)cc2[nH]1` (configuration not stated), the Potency in the assay on Tov-21-G is 3.98 µM (active); with Tov112D it was 1.58 µM (active). Besides, the activity, negative = cell killing in assay [1] (setting [3]) was -15.1%; in assay [1] (setting [4]), -1.35%; in assay [1] (setting [6]), -3.75%.
As for `O=c1cc(O)c(Cl)c[nH]1`, the Potency result in the assay with Tov-21-G and with Tov112D was “inactive” in each case. Moreover, the activity, negative = cell killing in assay [1] (setting [3]) was -16%; in assay [1] (setting [4]) it was 7.88%; in assay [1] (setting [5]), -15.8%; in assay [1] (setting [6]), -29.9%.
On to `C[C@@H]1C[C@H]2[C@@H]3CCC4=CC(=O)C=C[C@]4(C)[C@@]3(Cl)[C@@H](O)C[C@]2(C)[C@@]1(OC(=O)c1ccco1)C(=O)CCl`, for which the Potency entry in the assay with Tov-21-G, with Tov112D and in the assay on astro was “inactive” each time. Moreover, the activity, negative = cell killing was 13.7% in assay [1] (setting [7]), -9.13% in assay [1] (setting [8]), -9.21% in assay [1] (setting [9]) and -28.2% in assay [1] (setting [10]).
Take `C[C@@H]1CN(c2c(F)c(N)c3c(=O)c(C(=O)O)cn(C4CC4)c3c2F)C[C@H](C)N1`: the Potency entry with Tov-21-G, in the assay with Tov112D and in the assay with astro was “inactive” in each case. In addition, the activity, negative = cell killing is -1.03% in assay [1] (setting [3]), -17% in assay [1] (setting [4]), -8% in assay [1] (setting [5]) and -3.77% in assay [1] (setting [6]).
As to `CN(C)CCc1c[nH]c2ccc(CS(=O)(=O)N3CCCC3)cc12`, the Potency result with Tov-21-G and with Tov112D was “inactive” each time. Moreover, the activity, negative = cell killing is -15.8% in assay [1] (setting [3]), -5.89% in assay [1] (setting [4]), -32.2% in assay [1] (setting [5]) and -0.0757% in assay [1] (setting [6]).
As to `O=S(=O)(O)CCS`, the Potency entry in the assay with Tov-21-G, with Tov112D and with astro was “inactive” throughout. For the same compound, the activity, negative = cell killing was -4.82% in assay [1] (setting [3]), -6.41% in assay [1] (setting [4]), -21.8% in assay [1] (setting [5]) and -18% in assay [1] (setting [6]).
For the compound `CNS(=O)(=O)Cc1ccc2[nH]cc(CCN(C)C)c2c1`, the Potency result in the assay on Tov-21-G, in the assay on Tov112D and in the assay on astro was “inactive” each time. Further, the activity, negative = cell killing in assay [1] (setting [3]) was 2.54%; in assay [1] (setting [4]) it was -2.5%; in assay [1] (setting [5]), -14%; in assay [1] (setting [6]), 0.932%.
In the case of `Cc1nnc(C(=O)NC(C)(C)c2nc(C(=O)NCc3ccc(F)cc3)c(O)c(=O)n2C)o1`, the Potency result in the assay on Tov-21-G, in the assay on Tov112D and in the assay on astro was “inactive” throughout. Also, the activity, negative = cell killing is 5.76% in assay [1] (setting [3]), -4.7% in assay [1] (setting [4]), -16.1% in assay [1] (setting [5]) and 13.1% in assay [1] (setting [6]).
`S=P(N1CC1)(N1CC1)N1CC1`: the Potency result in the assay with Tov-21-G, in the assay with Tov112D and with astro was “inactive” throughout. In addition, the activity, negative = cell killing in assay [1] (setting [3]) was -13.6%; in assay [1] (setting [4]), -2.85%; in assay [1] (setting [6]) it was -0.68%; in assay [1] (at 91.6 µM (top of the series), tumour line B), -15.1%; in assay [1] (at 91.6 µM (top of the series), tumour line D), -14.2%; in assay [1] (at 99.2 µM (top of the series), tumour line C), -13%. Moreover, the max response in assay [2] is 2.63%.
In the case of `CCOCC(O)COc1ccc(NC(=O)CC[S+](C)C)cc1` (configuration not stated), the Potency result in the assay with Tov-21-G, in the assay with Tov112D and with astro was “inactive” throughout. The activity, negative = cell killing is -7.04% in assay [1] (setting [3]), -30.9% in assay [1] (setting [4]), -26.7% in assay [1] (setting [5]) and -28.1% in assay [1] (setting [6]).
With `NS(=O)(=O)c1cc2c(cc1Cl)NC(C(Cl)Cl)NS2(=O)=O` (configuration not stated), the Potency entry with Tov-21-G, in the assay with Tov112D and in the assay with astro was “inactive” in each case. Further, the activity, negative = cell killing in assay [1] (setting [7]) is 6.84%; in assay [1] (setting [8]), -4.6%; in assay [1] (setting [9]), -11.1%; in assay [1] (setting [10]), -6.45%.
`CCOC(=O)[C@H](CCc1ccccc1)N[C@H]1CS[C@H](c2cccs2)CN(CC(=O)O)C1=O`: the Potency result in the assay with Tov-21-G, in the assay with Tov112D and with astro was “inactive” throughout. Further, the activity, negative = cell killing in assay [1] (setting [3]) was -5.27%; in assay [1] (setting [4]), -7.87%; in assay [1] (setting [5]), -16.7%; in assay [1] (setting [6]), -21.6%.
Consider `CO[C@@H]1[C@@H](OC(N)=O)[C@@H](O)[C@H](Oc2ccc3c(O)c(NC(=O)c4ccc(O)c(CC=C(C)C)c4)c(=O)oc3c2C)OC1(C)C`, for which the Potency entry with Tov-21-G, with Tov112D and in the assay on astro was “inactive” in each case. For the same compound, the activity, negative = cell killing was -4.06% in assay [1] (setting [7]), -5.36% in assay [1] (setting [8]), -2.99% in assay [1] (setting [9]) and -27.7% in assay [1] (setting [10]).
In the case of `COc1cnc(NS(=O)(=O)c2ccc(N)cc2)nc1`, the Potency entry in the assay on Tov-21-G, with Tov112D and with astro was “inactive” in each case. The activity, negative = cell killing is -10.8% in assay [1] (setting [7]), -19.1% in assay [1] (setting [8]), -2.41% in assay [1] (setting [9]) and -32% in assay [1] (setting [10]).
For the compound `CC(C)(C)NC(=O)[C@H]1CC[C@H]2[C@@H]3CC[C@H]4NC(=O)C=C[C@]4(C)[C@H]3CC[C@]12C`, the Potency entry in the assay on Tov-21-G, with Tov112D and in the assay on astro was “inactive” each time. The activity, negative = cell killing is -3.62% in assay [1] (setting [7]), -10.8% in assay [1] (setting [8]), -2.64% in assay [1] (setting [9]) and -15% in assay [1] (setting [10]).
In the case of `CCCN[C@H]1CCc2nc(N)sc2C1`, the Potency entry in the assay with Tov-21-G and with Tov112D was “inactive” each time. Moreover, the activity, negative = cell killing in assay [1] (setting [3]) was 3.81%; in assay [1] (setting [4]), 9.12%; in assay [1] (setting [5]), -26.8%; in assay [1] (setting [6]), -13%.
In the case of `CCn1cc(C(=O)O)c(=O)c2cc(F)c(N3CCNCC3)cc21`, the Potency result in the assay on Tov-21-G and in the assay with Tov112D was “inactive” each time. Besides, the activity, negative = cell killing in assay [1] (setting [7]) is 2.43%; in assay [1] (setting [8]) it was -7.83%; in assay [1] (setting [9]), -12%; in assay [1] (setting [10]) it was -21.7%; in assay [1] (setting [3]) it was 1.94%; in assay [1] (setting [4]), 2.4%. Besides, the activity, negative = cell killing in assay [1] (setting [6]) is -8.69%.
On to `CCCc1nc(C)c2c(=O)[nH]c(-c3cc(S(=O)(=O)N4CCN(CC)CC4)ccc3OCC)nn12`, for which the Potency entry in the assay with Tov-21-G, in the assay on Tov112D and with astro was “inactive” each time. In addition, the figures for the activity, negative = cell killing in assay [1] (setting [3]), in assay [1] (setting [4]) and in assay [1] (setting [6]) were -13%, -20.9% and -8.37%, respectively. The Potency in assay [1] (tumour line A) is 17.8 µM (active).
